The campaign covered roughly 190,000 compounds. About 80 (0.04%) were called active. A selection follows. A number with no mark means an inactive call. Cut-off read from the data, not from the text of the source: active = inhibition above about 40%.

Sequence of Bcl-2-like protein 1 (Homo sapiens) (Q07817 whole entry, looked up): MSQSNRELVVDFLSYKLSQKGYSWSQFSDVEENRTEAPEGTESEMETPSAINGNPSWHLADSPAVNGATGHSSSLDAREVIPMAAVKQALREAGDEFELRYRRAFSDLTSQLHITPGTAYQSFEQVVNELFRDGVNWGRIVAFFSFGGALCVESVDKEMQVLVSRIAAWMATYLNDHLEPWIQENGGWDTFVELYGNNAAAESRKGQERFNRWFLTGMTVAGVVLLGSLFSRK

The experiment addresses Bcl-2-like protein 1 (Homo sapiens) (UniProt Q07817). The experiment can be described thus: inhibitors of Bim-Bcl-XL binding, primary screen, biochemical, multiplexed, bead flow cytometry, human Bcl-XL (AID 1007). To be noted: Bim peptide-Bcl-XL binding, fluorescence, at 10 µM, stronger effect = higher value. On the technique in general: A flow cytometer gives signals particle by particle.
For `COCCCNC(=S)NCCNc1nc2cc(C)c(C)cc2cc1C#N`, the inhibition was -1%.
The same measure for `S=C(NCC1CCCO1)N1CCN(c2ccc(Cl)c(Cl)c2)CC1` (configuration not stated): -1%; for `CCn1cnc2scc(-c3ccc(C)c(C)c3)c2c1=O`: 0%.
For the molecule `CC(C)Oc1ccc(CCc2nnc(SCC(=O)O)n2-c2ccccc2)cc1`, the inhibition was -5%.
As to `COc1ccccc1OCC(=O)OCn1c(SC)nnc(C)c1=O`, the inhibition is -7%.
Take `N=C1/C(=C/c2cccn2-c2cccc([N+](=O)[O-])c2)C(=O)N=C2SC=CN12`: the inhibition is -5%.
The same measure for `Cc1c(C(=O)NCCN2C(=O)S/C(=C\c3cccs3)C2=O)cccc1[N+](=O)[O-]`: -6%.
With `CCCn1nc(NS(=O)(=O)c2ccccc2)c2cc3cc(C)ccc3nc21`, the inhibition was 0%.
The value for `Cc1ccc(NC(=O)CSc2nc(CSc3ccc(C)cc3)cc(=O)[nH]2)cc1` was -1%; that for `CN(C)C(CNC(=O)Cc1ccc([N+](=O)[O-])cc1)c1ccccc1` (configuration not stated) was -1%; that for `S=c1[nH]nc(-c2cccs2)n1/N=C/c1cccs1` was 1%.
The value for `FC(F)(F)c1cccc(Cc2noc(CN3CCC(N4CCCCC4)CC3)n2)c1` was 0%; that for `COc1ccc(C/C(C)=N/NC(=O)c2ccncc2)cc1` was -3%; that for `Cc1ccc(N(C(=O)c2ccc(S(=O)(=O)N(C)C)cc2)C2C=CS(=O)(=O)C2)cc1` (configuration not stated) was 0%.
The value for `Cc1ccc(C(=O)/C=C/Nc2ccc(S(=O)(=O)Nc3onc(C)c3C)cc2)cc1` was -1%.
Turning to `O=C(CNCc1ccc(Cl)cc1)Nc1cccc(C(=O)O)c1`, the inhibition is -5%.
Turning to `CNS(=O)(=O)c1ccc(NC(=O)C2CC(=O)N(c3ccc(Cl)cc3)C2)cc1` (configuration not stated), the inhibition is -2%.
As to `CC(=O)Nc1ccc(NC(=O)C(C)n2c3ccccc3c3nc(=O)cc(C)n32)cc1` (configuration not stated), the inhibition was 0%.
The same measure for `O=C(O)c1cccc(NC(=S)N/N=C/c2c[nH]c3ccccc23)c1`: -4%; for `CCOC(=O)CN1C(=O)N[C@@H](c2ccc(Br)cc2)C(C(C)=O)=C1C`: -2%.
`COc1ccc(C(C(=O)NC2CCCCC2)N(C(=O)Cc2c[nH]c3ccccc23)c2ccccc2)cc1OC` (configuration not stated): the inhibition was 10%.
On to `COc1cc(CN(C)Cc2nc3cc(C(F)(F)F)ccc3c(=O)[nH]2)ccc1OC(F)F`, for which the inhibition was 0%.
The value for `COCCN(CCOC)S(=O)(=O)c1ccc(/C(O)=C(\C#N)c2nc3ccccc3[nH]2)cc1` was -3%; that for `O=C(NCc1ccccc1Cl)C1CCCO1` (configuration not stated) was 2%.
The value for `O=C(O)c1ccccc1-c1ccccc1C(=O)NCc1cccnc1` was -2%; that for `Cc1ccccc1-n1nc(SCC(=O)O)sc1=S` was 2%; that for `COc1ccc(-c2[nH]ncc2CN(C)Cc2cc(C)[nH]n2)c(F)c1` was -3%.
The value for `CCOCCCNC(=S)N1CCC(NC(=O)C2CCCCC2)CC1` was -3%.
On to `CNC(=S)N/N=C/c1cn(Cc2ccc(C)cc2)c2ccccc12`, for which the inhibition is -5%.
The same measure for `COc1ccc(C(=O)C2CCCN(C(=O)c3cc4nc(C)cc(C)n4n3)C2)cc1F` (configuration not stated): -2%; for `CC(C)NC(=O)C(=O)NCCCOC(C)C`: -6%; for `NC(=S)N/N=C/c1coc2cc(Cl)ccc2c1=O`: -5%.
As for `Cc1ccc(Nc2nnc(SCC(=O)c3cc4ccccc4o3)s2)cc1C`, the inhibition is -20%.
Take `COc1cc(NC(=S)N2CCCC(C)C2)c(OC)cc1Cl` (configuration not stated): the inhibition is -7%.
For the molecule `CC(C)COP(=O)(c1ccc(N(C)C)cc1)C(Nc1ccccc1)c1cccnc1` (configuration not stated), the inhibition was -15%.
For `CC1CC(=S)Nc2ccccc2N1Cc1ccccc1` (configuration not stated), the inhibition was -6%.
The same measure for `CSc1ccccc1NC(=O)Cc1ccc(Br)cc1`: -4%; for `CCCN(CC(=O)Nc1ccccc1C)C(=O)c1cc(=O)[nH]c2ccccc12`: 2%; for `Cc1cc(=O)oc2c1c(C)nn2-c1ccc(Cl)cc1`: 1%.
The value for `COc1ccc(C(C)=O)cc1CSc1nc2nc(C)cc(C)n2n1` was -2%; that for `Cc1nc(S(=O)(=O)c2ccc(Br)cc2)nc2c1CCC2` was 0%; that for `COc1cc(C(=O)N2C(=O)c3cccc(N)c3C2=O)cc(OC)c1OC` was -2%.
The value for `Cc1ccc(C)c(OCC(=O)N2CCN(C(=O)c3ccco3)CC2)c1` was -8%; that for `COc1cc(C(=O)Nc2cc(C(F)(F)F)ccc2N2CCOCC2)ccc1O` was -6%.
For the molecule `CCCn1nc(Oc2nc(NC(C)C)nc(N(C)C)n2)ccc1=O`, the inhibition was -2%.
The same measure for `NS(=O)(=O)c1ccc(NC(=O)/C=C/c2ccccc2Cl)cc1`: 1%.
As to `NNC(=O)COc1ccc(C2SCCS2)cc1`, the inhibition was 0%.
The same measure for `COc1ccc(-n2nnnc2SCC(=O)NCc2cccs2)cc1`: 1%; for `Cn1c(-c2ccc(F)cc2)cnc1SCC(=O)NNC(=O)Cc1ccccc1`: 0%.
The same measure for `Cc1ccc(CC(=O)Nc2cccc(C#N)c2)cc1`: -4%; for `C[C@H](NC(=O)c1ccccc1Cl)C(=O)OCCOc1cccc(Cl)c1`: -14%.
For `Cn1nnnc1NCc1ccc(Cl)c(Cl)c1`, the inhibition was 0%.
The value for `COc1ccc(CNC(=O)C2CCN(S(C)(=O)=O)CC2)cc1` was -3%.
For `CC(Nc1ccccc1)c1cccnc1` (configuration not stated), the inhibition is -2%.
The same measure for `CCOC(=O)NC(=O)CSc1nnc(SCCC(=O)O)s1`: -10%; for `O=C(Nc1ccccc1-c1ccccc1)c1cccs1`: -3%; for `CC(C)(C)c1ccc(C(=O)NCc2nnc(SCC(=O)N3CCCc4ccccc43)n2-c2ccccc2)cc1`: -8%.
Turning to `Cc1ccc(O)c(-c2cc(C(=O)NCc3ccccc3)[nH]n2)c1`, the inhibition is -3%.
On to `C/C(N)=C(/C#N)C(=O)COC(=O)c1cc(-c2cccc(Br)c2)nc2ccccc12`, for which the inhibition is -1%.
On to `CCOC(=O)N1CCN(C(=O)c2ccccc2N(Cc2ccccc2)S(=O)(=O)c2ccc(OC)cc2)CC1`, for which the inhibition was 0%.
The same measure for `Cc1ccc(S(=O)(=O)/N=S(\C)C(C)C)cc1` (configuration not stated): -3%.
The value for `COc1ccccc1CNC(=O)CNC(=O)c1cn(-c2ccccc2OC)c(=O)c2ccccc12` was -2%; that for `CC(=O)OC(COc1ccc(F)cc1)Cn1cnc2ccccc21` (configuration not stated) was -4%.
The same measure for `O=C(Nc1ccc(F)c([N+](=O)[O-])c1)C1CC(=O)N(Cc2ccccc2)C1` (configuration not stated): 0%; for `Cc1ccnc2nc(C(=O)OCC(=O)N(CC(C)C)CC(C)C)nn12`: -7%; for `Cc1ccc(OCC(=O)Nc2ccccc2Sc2ccc(Cl)cc2)c([N+](=O)[O-])n1`: 0%.
As for `O=C1N/C(=N\N=C\c2ccco2)SC1Cc1ccc(F)cc1` (configuration not stated), the inhibition was -4%.
The same measure for `CCNC(=O)NC(=O)C(C)OC(=O)C1CCN(S(=O)(=O)c2ccccc2F)CC1` (configuration not stated): -2%; for `CN1CCN(/N=C2/C(=O)Nc3ccc([N+](=O)[O-])cc32)CC1`: 0%; for `COc1ccc(CN2CCC(c3nc4ccc(Cl)cc4[nH]3)CC2)cc1`: 0%.
In the case of `CC(=O)Nc1ccc(S(=O)(=O)N(C)c2ccc(OCC(=O)OCC(=O)N3CCCCC3)cc2)cc1`, the inhibition is -3%.
For the molecule `Cc1cc(C)cc(NC(=O)COC(=O)c2cc(C)oc2C)c1`, the inhibition was -4%.
The value for `O=C(CN1CCN(C/C=C/c2ccccc2)CC1)Nc1ccc(F)cc1F` was -1%; that for `CN=C(c1ccccc1)c1c(C)cccc1C` was -9%.
`COc1cccc(OCCCN2CCCCCC2)c1`: the inhibition was -1%.
The value for `Cc1cc(O)ccc1NC1=CC(=O)CC(C)(C)C1` was 0%; that for `C#CCNC(=O)C1=C[C@@H](c2ccccc2)[C@H](CCCO)[C@@H](OCC)O1` was -1%.

The inhibition is the drop in the measured response relative to a control, in per cent.

The values above are taken from PubChem BioAssay AID1007 (NMMLSC, 2008).
